Screening data (PubChem BioAssay)
A selection: hits, their analogues and other compounds. The true share with any hit is near 2.6%.
KLF5 inhibitor: KLF5 expression inhibitors, primary screen, DLD-1 cells, luminescence; DLD-1 KLF5 promoter-luciferase reporter; inhibition, % at 5 µM; 290,000 tested, 0.23% active;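 active = inhibition above a per-plate limit of that plate's mean compound inhibition plus 3 SD, cut at about 60% in these data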;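 note: 0% = DMSO wells and 100% = LY294002 at 200 µM; higher means less KLF5 promoter-driven luciferase light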
BaF3 tox: parental Ba/F3 cell viability inhibition, counter-screen for JAK2V617F inhibitor project, murine pro-B, CellTiter-Glo luminescence; CellTiter-Glo ATP luminescence; inhibition, % at 5.6 µM; 220,000 tested, 1.1% active;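 active = inhibition above a per-campaign cutoff, the mean inhibition of all tested compounds plus 3 SD, cut at about 27% in these data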;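 note: 0% = DMSO wells and 100% = JAK Inhibitor I control wells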
IEC-6 cytotox: cytotoxicity in IEC-6 intestinal epithelial cells, primary screen, cytotoxicity control for KLF5 inhibitor project, cell-based, luminescence. inhibition, % at 5 µM. 290,000 tested, 0.78% active. IEC-6 cytotoxicity, luminescence viability;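 note: 0% = plate median of test compound wells and 100% = cytotoxic reference compound wells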
DNA FID counter: compounds displacing fluorescent DNA intercalator, primary screen, artefact control for HCV NS3 helicase inhibitor project, biochemical, FID fluorescence; DNA fluorescent intercalator displacement; inhibition, % at 7.9 µM; 290,000 tested, 0.17% active; AID 1845, 2009; in the data active = inhibition above about 37%;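 note: 0% = vehicle and 100% = reference compound; higher means more ethidium bromide displaced from hairpin DNA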
GPR7 antagonist: GPR7 receptor antagonists, primary screen, cell-based, fluorescence, single concentration; GPR7-expressing cells, fluorescence antagonist assay; inhibition, % at 4.4 µM; 290,000 tested, 1.1% active; AID 1861, 2009; in the data active = inhibition above about 16%, passing the limit was not always enough;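 note: cells stimulated with the agonist NPW; 0% = agonist with vehicle and 100% = vehicle without agonist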
Target sequence (P48145 whole entry, looked up): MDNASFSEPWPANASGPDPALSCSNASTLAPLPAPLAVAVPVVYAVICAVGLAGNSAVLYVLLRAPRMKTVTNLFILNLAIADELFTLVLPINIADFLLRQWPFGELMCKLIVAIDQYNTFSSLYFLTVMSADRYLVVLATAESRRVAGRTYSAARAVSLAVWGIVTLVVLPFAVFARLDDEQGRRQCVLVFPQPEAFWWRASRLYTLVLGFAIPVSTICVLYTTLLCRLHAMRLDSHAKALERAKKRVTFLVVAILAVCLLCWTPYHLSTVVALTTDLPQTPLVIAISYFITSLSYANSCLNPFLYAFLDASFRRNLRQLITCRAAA
Ba/F3 V617F tox: reduced viability of JAK2V617F-dependent Ba/F3 cells, primary screen, JAK2V617F inhibitor project, cell-based, Ba/F3 EpoR-JAK2V617F, luminescence; 220,000 tested, 1.1% active; inhibition, % at 5.6 µM; ATP luminescence;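 active = inhibition above the campaign mean plus 3 SD over all tested compounds, cut at about 24% in these data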;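 note: cytokine-independent growth of Ba/F3 cells driven by EpoR plus mutant JAK2; 0% = DMSO-treated cells and 100% = JAK inhibitor I control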
GPR7 antag cf: GPR7 receptor antagonists, confirmation, cell-based, fluorescence, single concentration. shares compounds with GPR7 antagonist. GPR7-expressing cells, calcium fluorescence antagonist mode. inhibition, % at 4.4 µM. 2,400 tested, 52% active. AID 1952, 2009; in the data active = inhibition above about 24%;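 note: stimulated with the GPR7 agonist NPW; 0% = agonist plus vehicle and 100% = vehicle alone without agonist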
MCHR1 antagonist: MCHR1 antagonists in cells, counter-screen for GPR7 antagonist project, cell-based, fluorescence, human; shares compounds with GPR7 antagonist; MCHR1-expressing cells, fluorescence antagonist assay; inhibition, % at 4.4 µM; 2,400 tested, 62% active;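 note: 0% = vehicle with agonist and 100% = vehicle without agonist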
An asterisk follows results filed as active; nt = not tested or not shown. Cut-off read from the data, not from the text of the source, unless noted: active = inhibition above about 22%; inactive = the rest.

SMILES	KLF5 inhibitor	BaF3 tox	IEC-6 cytotox	DNA FID counter	GPR7 antagonist	Ba/F3 V617F tox	GPR7 antag cf	MCHR1 antagonist
O=C(O)c1ccccc1-n1ncc2c1/C(=C/c1ccc(Cl)cc1)CC2	-25	0	-1	-24	-9	1	nt	nt
CCc1ccc(N2C(=O)CN(Cc3ccccc3)C2=S)cc1	-15	nt	0	-22	39*	nt	5	-3
COc1ccc(C=O)cc1CSc1nnc(COc2cccc3cccnc23)o1	-7	4	1	-33	24*	6	10	27*
CCOC(=O)N1CN(C(=O)OCC)CN(C(=O)OCC)C1	-3	0	0	-9	18*	-1	-12	-7
Cc1cccc(NC(=O)/C(C#N)=C/c2ccccc2O)n1	-82	nt	5	-4	-4	nt	nt	nt
COc1ccc(/C=C(\CC(=O)O)c2nc3ccccc3s2)cc1O	-20	4	7	-28	-3	-2	nt	nt
CC1CCCC(C)N1CCCNC(=O)CCn1c(=O)c2cccn2c2cccnc21 (configuration not stated)	-3	nt	3	-1	-7	nt	nt	nt
Cc1c(C(=O)NC2CCOC2)oc2c(F)cccc12 (configuration not stated)	-162	nt	6	-15	-12	nt	nt	nt
CSc1nnc(-c2ccccc2Cl)n1N	-16	11	1	4	24*	6	-10	-3
CCOC(=O)CCCN1CC(O)=C(c2nc(-c3ccc(Cl)cc3)cs2)C1=N	2	5	3	-6	-10	2	nt	nt
O=C(Nc1ccc(C(F)(F)F)cc1)C1CCN(S(=O)(=O)c2ccc(N3CCCC3=O)cc2)CC1	-6	nt	12	-17	23*	nt	23	49*
CCc1nccn1S(=O)(=O)c1ccc2ccccc2c1	2	4	0	-8	-3	3	nt	nt
CC(C)C(=O)N1CCN(c2ccccc2NC(=O)Cc2ccc(Cl)cc2)CC1	-15	6	3	-22	29*	5	39*	37*
Cc1ccc(-c2ocnc2C(=O)N2CCN(C(=O)c3cccs3)CC2)cc1	-16	nt	-1	-35	28*	nt	21	7
FC(F)Sc1ccc(NC(=S)NCc2ccccc2)cc1	-15	11	2	-2	46*	1	37*	51*
CC1CCN(CCCNC(=O)c2ccc(CSCc3cccc(Cl)c3)o2)CC1	-26	8	-2	16	22*	-1	17	13
Cc1ccc(CNCc2ccccc2Cl)cc1	-14	0	-6	4	-6	-2	nt	nt
COc1cccc(-c2nnc(SCC(=O)NCc3ccc4c(c3)OCO4)n2Cc2ccco2)c1	-5	2	-3	-27	25*	0	16	7
Cc1oc2c(CN3CCCC3)c(O)ccc2c(=O)c1-c1ccc(Cl)cc1	-21	0	-5	8	1	-2	nt	nt
Cc1nc2cc(NC(=O)c3ccc(S(=O)(=O)N(C)c4ccccc4)cc3)ccc2o1	-48	nt	1	-32	45*	nt	63*	81*
O=C(Cc1cccc(F)c1)N1CCCC(CO)(Cc2ccc(F)cc2F)C1 (configuration not stated)	-26	nt	0	-29	-4	nt	nt	nt
O=C(COC(=O)CNS(=O)(=O)c1ccc2ccccc2c1)Nc1ccc2c(c1)OCO2	-19	10	-4	-7	14	2	nt	nt
COc1cc(OC)cc(C(=O)Nc2cccc(-c3ccc4nncn4n3)c2)c1	-9	6	0	1	-11	0	nt	nt
COc1ccc(C)cc1N(C(=O)c1ccco1)C(C(=O)NC1CCCC1)c1cc(OC)c(OC)c(OC)c1 (configuration not stated)	6	nt	-2	-42	43*	nt	38*	24*
CC1(C)NC(=O)N(CC(=O)Nc2cc(S(=O)(=O)N3CCOCC3)ccc2N2CCOCC2)C1=O	-40	1	-2	5	27*	-5	-10	-2
SMILES	KLF5 inhibitor	BaF3 tox	IEC-6 cytotox	DNA FID counter	GPR7 antagonist	Ba/F3 V617F tox	GPR7 antag cf	MCHR1 antagonist
CCN(CC)S(=O)(=O)c1cc(C(=O)O)ccc1Cl	-4	1	-3	-2	-8	-4	nt	nt
Cc1ccc(C(=O)CSC2=C(C#N)C(c3ccco3)CC(=O)N2)c(C)c1 (configuration not stated)	-34	1	4	-17	41*	1	71*	64*
Cc1c(Cl)ccc2c(C(=O)NCCN3CCCCC3)cc(-c3ccccn3)nc12	8	10	-5	22	-3	9	nt	nt
CC(C)CCNC(=O)C1CCN(S(=O)(=O)c2ccc3c(c2)CC(C)N3C(=O)C2CC2)CC1 (configuration not stated)	-25	nt	1	-61	25*	nt	-9	18
CN1CCCN(C(=O)c2cc(-c3ccc(Cl)c(Cl)c3Cl)nc3ccccc23)CC1	0	5	13	20	21*	0	31*	39*
COC(=O)CNC(=O)c1c(-c2ccccc2Cl)noc1C	1	7	0	5	23*	-2	-1	2
COc1cccc(C(=O)c2c[nH]c(C(=O)NCCCN(C)C)c2)c1	9	1	-2	2	-2	0	nt	nt
O=C(/C=C/c1ccc(N2CCC(c3ccccc3)=N2)cc1)c1ccccc1	-30	4	4	-3	-17	-1	nt	nt
Cc1ccc(C(=O)N/N=C\c2ccc([N+](=O)[O-])o2)cn1	-18	2	-22	-9	26*	1	-18	-9
O=C(c1cccc(C(=O)N2CCN(c3ccccc3)CC2)c1)N1CCN(c2ccccc2)CC1	-23	6	-8	-44	-10	1	nt	nt
Cc1ccc(NC(=O)c2cc(Cl)nc3ccccc23)cc1	-10	7	4	-5	-2	-4	nt	nt
CC1Sc2ccc(S(=O)(=O)N3CCN(c4ccccc4)CC3)cc2NC1=O (configuration not stated)	-23	nt	-9	-27	39*	nt	18	26*
O=C(NC(=S)Nc1cccc([N+](=O)[O-])c1)C1CCCCC1	-45	nt	-24	0	32*	nt	33*	39*
